Pf growth 96h: Primary qHTS for delayed death inhibitors of the malarial parasite plastid, 96 hour incubation | 320,000 compounds, 6.9% hits | Potency, µM (top dose mostly 28.7 µM), without a hit: at the top dose activity change, negative = inhibition, actives largely listed as inhibitors | P. falciparum luciferase reporter growth, 96 h | AID 504834, 2011; also: % is scaled to controls: 0 for no effect and ±100 for the full control effect
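Two-generation exposure (96 h) targets delayed-death phenotype. Reporter parasites carrying integrated firefly luciferase, in red cells at 2% hematocrit and 0.05% parasitemia final, kept at 37 C, 5% CO2; luminescence loss indicates inhibition.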
SARS PLP yeast: qHTS of Yeast-based Assay for SARS-CoV PLP. 330,000 compounds, 0.19% hits. Potency, µM (series often up to 32.9 µM), without a hit: at the top dose activity, positive = growth rescue, hits mostly activators. AID 485353, 2010. S. cerevisiae expressing SARS-CoV PLpro, growth rescue; calls by dose curve; also: 0% is about no effect; nearly all actives have a fitted effect of over 55% in size
Sm TGR block: qHTS Assay for the Inhibitors of Schistosoma Mansoni Peroxiredoxins | 360,000 compounds, 3% hits | purified TGR, DTNB reduction, TNB absorbance 405 nm | AID 485364, 2010 | Potency, µM (titrated, usually from 114 µM), without a hit: at the highest dose activity change, negative = inhibition, most hits filed as inhibitors | Schistosoma mansoni thioredoxin glutathione reductase (TGR), Q962Y6; also: % is scaled to controls: 0 for no effect and ±100 for the full control effect; nearly all actives have a fitted effect of over 60% in size
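First, TGR (20 nM dispensed) and NADPH were mixed with compound. Second, a 15 min room-temperature incubation followed. Third, further NADPH and then DTNB were added to start the reaction. Finally, TNB absorbance was monitored kinetically.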
Pf growth 48h: Primary qHTS for delayed death inhibitors of the malarial parasite plastid, 48 hour incubation | P. falciparum luciferase growth in erythrocytes, 48 h | Potency, µM (highest dose often 28.7 µM), for inactives: top-dose activity change, negative = inhibition, actives largely listed as inhibitors | 310,000 compounds, 5.9% hits | AID 504832, 2011; also: % is scaled to controls: 0 for no effect and ±100 for the full control effect
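Here the parasites carry a stable luciferase gene and grow inside erythrocytes in Albumax-based RPMI medium with compound for one erythrocytic cycle. Activity is scored as loss of luminescent signal.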
Numbers without * were called inactive; ? = inconclusive; · = not tested or not shown; [ ] = remark or other dose. Hits are enriched below; roughly 12% of the tested compounds scored in any of these assays. Unless noted, calls follow the shape of the dose curve; as a rule, active = well fitted curve in the direction sought with a large enough effect; inconclusive = small, poorly fitted or top-dose-only effect, or another doubt; inactive = no such curve, though single readings can be large; an effect the other way counts as inactive or inconclusive. Potency is read from the fitted curve at half-maximal effect.

SMILES | Pf growth 96h | SARS PLP yeast | Sm TGR block | Pf growth 48h
Cc1cc(C[n+]2cc(Br)ccc2N)c2ncccc2c1 | 13.1µM* | -0.1% | -1.9% | 9.28µM*
COC(=O)c1c(C(=O)OC)c(-c2cccc(Cl)c2)n2c1CS(=O)(=O)C2 | -18.7% | -2.7% | 2.2% | 0.4%
C=CCn1c(O)c(N=Nc2ccccc2)c2ccccc21 | -0.6% | -7.4% | 39.8µM* | 2.2%
CCOc1ccc2nc(N3CCC(C(=O)N4CCN(C(=O)c5ccco5)CC4)CC3)sc2c1 | ? | -30.3% | 1.4% | 13.1µM*
COC(=O)C(CC(C)C)NC(=O)/C=C/c1ccc(Cl)cc1 (stereo not drawn) | 53.6%[5.75 µM] | 0.1% | 2.0% | ?
COc1ccccc1CCNC(=O)C(=O)NCC1CCCN1S(=O)(=O)c1ccccc1 (stereo not drawn) | 14.7µM* | 1.2% | -3.9% | ?
CCN(CC)S(=O)(=O)c1cccc(C(=O)NC(C(=O)Nc2nnc(C)s2)C(C)C)c1 (stereo not drawn) | · | 0.3% | -21.1% | 11.7µM*
CC(C)c1ccc(NC(=O)C(Cc2ccccc2)NS(=O)(=O)c2ccc3c(c2)CCC(=O)N3)cc1 (stereo not drawn) | · | · | 7.2% | ·
CN(C(=O)CSc1nnc(-c2ccc(F)cc2)n1C)C1CCS(=O)(=O)C1 (stereo not drawn) | · | -4.4% | · | ·
N#Cc1ccc(CN(c2ccncc2)S(=O)(=O)c2ccccc2)cc1 | -1.4% | ? | 113.1% | -29.3%
CCOC(=O)c1c[nH]c2cc(OCC(C)C)c(OCC(C)C)cc2c1=O | 0.0379µM* | · | · | 0.0536µM*
O=C(C1=COCCO1)N1CCN(S(=O)(=O)c2cccc(Cl)c2Cl)CC1 | 14.7µM* | -3.1% | 7.9% | ?
COc1ccc(S(=O)(=O)N2CCCc3ccccc32)cc1OC | 57.3% | 1.1% | 1.1% | 11.7µM*
COc1ccc(S(=O)(=O)NC(C)C(=O)NCc2ccccn2)cc1OC (stereo not drawn) | -19.5% | 6.2% | -9.1% | 18.2%
CC(=O)C1=C(C)NC(SCC(=O)Nc2nc3ccccc3s2)=C(C#N)C1c1ccc(Cl)cc1 (stereo not drawn) | 6.57µM* | 7.1% | -12.6% | 7.38µM*
CCOc1ccc(-c2nnn(CC(=O)NCc3ccc(C)cc3)n2)cc1 | 7.38µM* | -4.6% | -1.6% | 0.8%
CCOC(=O)NC(=O)CSc1ccc(S(=O)(=O)N(C)C2CCCCC2)cn1 | 13.1µM* | -3.4% | -5.0% | 6.57µM*
CC(C)(C)OC(=O)NCCCC[C@@H](C(=O)N1CCN(C(=O)OC(C)(C)C)CC1)n1cc(CCC(=O)O)nn1 | 38.5% | 0.5% | -13.9% | 25.4%
Cc1ccc(Cn2ccnc2SCC(=O)Nc2nc3ccccc3s2)cc1 | · | · | 0.3% | ·
CCN(CCO)c1nc(SC)nc2c1sc1nc(-c3ccco3)c3c(c12)CCC3 | ? | 2.8% | 3.55µM* | ?
CCN(CC)CCN(C(=O)c1ccc(N2C(=O)CCC2=O)cc1)c1nc2cc3c(cc2s1)OCCO3 | 0.0% | 1.5% | 44.7µM* | 25.7%
O=C(NCc1ccc(Cl)cc1)c1cnc(N2CCOCC2)c2ccccc12 | · | · | 0.9% | ·
CCN(CC(=O)Nc1ccc(S(=O)(=O)N2CCCC2)cc1)Cc1ccccc1 | ? | 2.0% | 0.2% | 13.1µM*
COCCn1nnnc1CN(Cc1cc2cc(OC)c(OC)cc2[nH]c1=O)C1CCCC1 | · | 0.8% | -28.5% | 0.0%
CCc1ccc(CC2S/C(=C(\C#N)C(C)=O)NC2=O)cc1 (stereo not drawn) | 2.94µM* | -25.1% | -0.3% | ?
SMILES | Pf growth 96h | SARS PLP yeast | Sm TGR block | Pf growth 48h
Cc1ccc(-c2nc(CN(C)C)cc(CN(C)C)c2O)cc1 | ? | -2.5% | ? | 6.57µM*
OCCC1CN(Cc2nc3ccc(F)cc3[nH]2)CCN1C1CCCC1 (stereo not drawn) | 2.6% | -0.3% | -3.3% | 10.7%
CCOC(=O)c1sc(N2C(=O)c3oc4ccc(F)cc4c(=O)c3C2c2cccc(OC)c2)nc1C (stereo not drawn) | · | · | 0.1% | ·
COc1ccc(NC(=O)C(Sc2nnc(-c3ccncc3)n2-c2ccccc2C)c2ccccc2)cc1Cl (stereo not drawn) | ? | -9.1% | -7.9% | 8.28µM*
Cc1ccnc(SC2CC(=O)N(c3ccc(Cl)cc3)C2=O)n1 (stereo not drawn) | -13.3% | -9.5% | 50.1µM* | 4.4%
O=C1C2C3C=CC(CC3)C2C(=O)N1c1ccc([N+](=O)[O-])cc1 (stereo not drawn) | ? | -5.1% | 20µM* | -8.8%
Cn1c(SCC(=O)CC(=O)Nc2ccccc2)nnc1-c1ccc(O)cc1 | 11.7µM* | 1.7% | -15.1% | 3.6%
CCOc1ccc(N2CC(=O)N(c3ccc(OCC)cc3)CC2=O)cc1 | 0.0% | -0.4% | -14.4% | 30.5%
CCN1CCN(S(=O)(=O)c2ccc(C(=O)Nc3sc4c(c3C(N)=O)CCN(CC)C4)cc2)CC1 | ? | -3.5% | -24.2% | ?
O=C1NC(c2ccccn2)Nc2sc3c(c21)CCC3 (stereo not drawn) | 2.2% | 3.0% | 31.6µM* | 58.6%
CC(=O)Nc1ccccc1C(=O)C(=O)Nc1ccccc1 | 7.38µM* | 1.8% | 8.3% | 64.4%
COc1ccc(-c2ccc(CCC(=O)O)n2-c2ccc(Cl)cc2C)cc1 | · | · | 39.8µM* | ·
O=C(NCC(=O)N(c1ccccc1F)C(C(=O)NC1CCCC1)c1cccnc1)c1ccco1 (stereo not drawn) | ? | 0.7% | 6.7% | 19.2%
NC(=O)Nn1c(CCC(=O)O)ccc1-c1ccc(Cl)cc1 | 49.3% | 0.1% | -32.2% | 0.7%
CC(OC(=O)CCC(=O)c1ccc(Cl)s1)C(=O)NC1(C#N)CCCCC1 (stereo not drawn) | 44.0% | 0.8% | 18.9% | 32.4%
Cc1[nH]c2ccccc2c1/C=N/n1cnnc1 | -3.3% | 0.0% | -3.5% | -13.1%
COc1ccc(-c2nc3cc(C(C)C)ccc3o2)cc1NC(=O)c1ccc(C)c(Cl)c1 | · | · | 22.4% | ·
Cc1noc(C)c1S(=O)(=O)Nc1ccc(C(=O)Nc2ccc(Br)cc2)cc1 | · | · | -6.8% | ·
CC(C)Cn1c(N)c(C(=O)CSc2nc3ncc(Cl)cc3[nH]2)c(=O)n(C)c1=O | 10.4µM* | -0.1% | 3.2% | ?
CC(C)C1Oc2ccccc2N(CC(=O)N(C)C2CCCCC2)C1=O (stereo not drawn) | -19.8% | -1.5% | -1.0% | 6.7%
CCOc1ccc(CN(C)C(=O)CNC(=O)C2CCCCC2)cc1OC | ? | 10.2% | -3.3% | ?
CC(=O)N1N=C(c2ccc(C)c([N+](=O)[O-])c2)OC1(C)C | ? | -2.4% | 17.9% | 9.28µM*
Cc1ccc(N(CC(=O)NCCSCc2ccco2)S(=O)(=O)c2ccc(F)cc2)cc1 | ? | 15.4% | 0.0% | -36.7%
O=C(c1ccc(CS(=O)c2ccccc2Cl)o1)N1CCN(c2ccccc2F)CC1 (stereo not drawn) | · | · | -0.2% | ·
COc1cccc(C2/C(=C(/O)c3ccc4c(c3)CC(C)O4)C(=O)C(=O)N2CC2CCCO2)c1 (stereo not drawn) | -18.6% | 0.3% | 0.0% | 9.5%
Cc1ccccc1CN1CCCN(CC(=O)Nc2ccc(F)cc2)S1(=O)=O | · | · | 3.3% | ·
Cc1cccc(CCN2C(Nc3ccccc3)=NC[C@@H]2CC(C)C)c1 | ? | -0.2% | -3.2% | 10.4µM*
CC(=O)Nc1ccccc1C(=O)C(=O)Nc1cccc(C(=O)N2CCC3(CC2)OCCO3)c1 | 1.85µM* | 4.3% | -0.1% | 7.7%

High-throughput results as filed in PubChem.
